hNpr1 antagonist: antagonists of human natriuretic peptide receptor Npr1 | P16066 | HEK293 hNpr1 GloSensor cGMP, ANP-stimulated luminescence | Potency, µM (highest dose often 46.3 µM), without a hit: top-dose activity change, negative = inhibition, most hits filed as inhibitors | hit rate 1.6% among 76,000 | AID 1347048; calls by dose curve; further: nearly all actives have a fitted effect of over 60% in size
Target sequence (P16066 whole entry, looked up): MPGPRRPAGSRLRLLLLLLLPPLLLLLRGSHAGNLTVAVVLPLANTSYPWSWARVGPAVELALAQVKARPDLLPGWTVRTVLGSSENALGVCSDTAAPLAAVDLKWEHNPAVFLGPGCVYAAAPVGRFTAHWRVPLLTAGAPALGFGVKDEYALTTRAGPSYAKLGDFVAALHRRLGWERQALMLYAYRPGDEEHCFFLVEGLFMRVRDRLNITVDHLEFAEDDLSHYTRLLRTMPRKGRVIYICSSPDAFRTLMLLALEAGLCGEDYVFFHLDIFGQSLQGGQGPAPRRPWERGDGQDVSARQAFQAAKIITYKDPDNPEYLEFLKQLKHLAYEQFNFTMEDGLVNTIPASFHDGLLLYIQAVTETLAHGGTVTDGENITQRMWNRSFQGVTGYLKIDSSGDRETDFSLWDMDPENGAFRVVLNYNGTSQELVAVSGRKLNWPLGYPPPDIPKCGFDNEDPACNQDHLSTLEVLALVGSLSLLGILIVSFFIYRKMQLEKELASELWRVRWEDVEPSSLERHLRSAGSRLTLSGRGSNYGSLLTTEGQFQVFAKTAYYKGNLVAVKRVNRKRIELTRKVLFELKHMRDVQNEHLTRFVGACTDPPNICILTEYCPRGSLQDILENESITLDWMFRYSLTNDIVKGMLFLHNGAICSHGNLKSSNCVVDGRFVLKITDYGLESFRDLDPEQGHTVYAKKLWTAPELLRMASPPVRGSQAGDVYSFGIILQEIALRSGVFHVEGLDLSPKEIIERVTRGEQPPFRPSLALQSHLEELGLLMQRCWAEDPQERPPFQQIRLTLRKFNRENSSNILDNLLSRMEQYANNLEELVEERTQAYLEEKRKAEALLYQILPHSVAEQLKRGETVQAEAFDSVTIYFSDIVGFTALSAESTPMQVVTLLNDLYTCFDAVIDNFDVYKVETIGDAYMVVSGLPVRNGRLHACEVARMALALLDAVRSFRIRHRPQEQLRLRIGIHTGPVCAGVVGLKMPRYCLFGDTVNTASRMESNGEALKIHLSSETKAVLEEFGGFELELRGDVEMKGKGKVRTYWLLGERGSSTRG
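HEK293 cells stably expressing human Npr1 and cGMP GloSensor pGS-40F, loaded 2 h with 2% GloSensor reagent, given compound 30 min at room temperature. Luminescence read before and 20 min after 0.1 nM hNppA.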
Luciferase inh: Photinus pyralis luciferase inhibition; P08659; Potency, µM (titrated, usually from 115 µM), most hits filed as inhibitors; purified P. pyralis luciferase, luminescence, biochemical; AID 1347043; hit rate 2.5% among 76,000; further: nearly all actives have a fitted effect of over 65% in size
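Luminescence read by CCD imager after adding enzyme (10nM final) to wells holding compound, titrated in qHTS. Substrates 10uM each D-luciferin and ATP; buffer 50mM Tris acetate pH 7.5, 10mM Mg acetate, Tween-20, BSA.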
HEK293 tox: HEK 293 cell cytotoxicity; Potency, µM (highest dose often 115 µM), for the others: at the highest dose activity change, negative = cytotoxicity, hits mostly inhibitors; HEK 293 viability, ATP luminescence (CellTiter-Glo), 48-72 h; AID 1345083; hit rate 6.6% among 94,000; further: nearly all actives have a fitted effect of over 60% in size
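ATP-coupled CellTiter-Glo luminescence served as viability read-out, recorded 10 min after reagent addition at room temperature. HEK 293 cells, 250 cells/well, had been incubated with pintool-transferred compound for 48 or 72 hr at 37 degree Celsius.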
NIH3T3 tox: kills NIH 3T3 cells; Potency, µM (top dose mostly 96.7 µM), without a hit: at the highest dose activity change, negative = cytotoxicity, actives largely listed as inhibitors; NIH 3T3 viability, CellTiter-Glo ATP luminescence, 48-72 h; hit rate 4.3% among 94,000; further: nearly all actives have a fitted effect of over 55% in size
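Cells were seeded at 400 per well, treated with pin-transferred compound, and kept 48 or 72 hr at 37 °C before CellTiter-Glo addition and luminescence imaging of cellular ATP.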
Active calls of the source: *; ! = not active in a repeat; [ ] = another dose, or the depositor's remark. The list is not random: actives were taken first. Their share in the collection is about 11%. Unless noted, the call rests on the fitted dose curve; in most records, active means well fitted curve in the direction sought with a large enough effect; inconclusive means small, poorly fitted or top-dose-only effect, or another doubt; inactive means no such curve, though single readings can be large; an effect the other way counts as inactive or inconclusive. On the % scale 0 is the no-effect control and ±100 the full control effect; potency means the concentration at half of the fitted maximal effect.

Screening COc1ccc(N2CC3CCC(C2)N3Cc2cccc(-c3cccnc3)c2)cc1 returned HEK293 tox 39.8µM* and NIH3T3 tox inconclusive.
CCn1nc(-c2ccccc2SC)nc1N(C)C was read as hNpr1 antagonist 0.3%, Luciferase inh inactive, HEK293 tox -13.7% and NIH3T3 tox 3.7%.
For c1cc(Cn2ccc3c(N4CCOCC4)nc(-c4cncnc4)cc32)ccn1 the results were hNpr1 antagonist -1.8%[70.6 µM], Luciferase inh inactive, HEK293 tox inconclusive and NIH3T3 tox 10µM*.
`CN(Cc1ccccc1C(F)(F)F)C(=O)c1ccccc1` gave hNpr1 antagonist 22.6%[70.6 µM], Luciferase inh inactive, HEK293 tox inconclusive and NIH3T3 tox -15.7%[138 µM].
For Cc1nn(-c2ccccc2)c2c1C(C(C)C)N(C1CCCN(C(=O)c3ccccc3F)C1)C2=O (centres undefined) the results were HEK293 tox 35.5µM* and NIH3T3 tox inconclusive.
Screening c1ccc(-c2cnc([C@@H]3COCCN3Cc3cccnc3)[nH]2)cc1 returned hNpr1 antagonist -3.6%[70.6 µM], Luciferase inh inactive, HEK293 tox 2.8%[172 µM] and NIH3T3 tox -2.2%[174 µM].
Screening Cc1cc(C)cc(-c2[nH]nc3ncc(-c4ccsc4)nc23)c1 returned hNpr1 antagonist -12.6%[70.6 µM], Luciferase inh inactive, HEK293 tox inconclusive and NIH3T3 tox 25.1µM*.
For O=c1cc(N2CCOCC2)oc2c(-c3ccc(F)cc3)nccc12 the results were hNpr1 antagonist 1.7%[70.6 µM], Luciferase inh inactive, HEK293 tox inconclusive and NIH3T3 tox 31.6µM*.
CC(C)N[C@H]1CC(C)(C)[C@@H]2C[C@@](C)(O)CC[C@]12CCC(=O)NCCc1c[nH]c2ccccc12 was read as hNpr1 antagonist -0.2%, Luciferase inh inactive, HEK293 tox inconclusive and NIH3T3 tox inconclusive.
`Cc1nn(-c2ccccc2)c2c1C(C)N(CC1CN(C(=O)c3ccc(C(F)(F)F)cc3)C1)C2=O` (centres undefined) gave HEK293 tox -29.2% and NIH3T3 tox 2.0%.
For Cc1ccc(-c2cccc(CN3CCCC(NC(=O)NC(C)C)C3)c2)cc1Cl (centres undefined) the results were HEK293 tox -11.2% and NIH3T3 tox inconclusive.
COCc1ccc2c(c1)c(OC(C)(C)C(=O)NCC1CC1)nn2Cc1ccccc1 was read as hNpr1 antagonist 4.6%[70.6 µM], Luciferase inh inactive, HEK293 tox inconclusive and NIH3T3 tox inconclusive.
For O=C(c1ccccc1)N1CCn2c(nn(-c3cccc(Cl)c3)c2=O)C1 the results were HEK293 tox -22.0% and NIH3T3 tox -18.1%.
`CC(C)c1csc(CN2CC[C@@H](c3ccc4c(c3)OCO4)[C@H](O)C2)n1` gave hNpr1 antagonist inconclusive, Luciferase inh inactive, HEK293 tox 22.4µM* and NIH3T3 tox inconclusive.
COc1ccc(CN2CCC3(C2)C(=NC2CCCCC2)NC(=O)N3c2cccnc2)cc1 (centres undefined) was read as HEK293 tox inactive and NIH3T3 tox 31.6µM*.
`Cc1ccc([S+](=O)([O-])N2CCN(c3nccc(Nc4ccccc4F)n3)CC2)cc1` gave HEK293 tox 31.6µM* and NIH3T3 tox inconclusive.
Screening COc1ccc(-c2cc(-c3c(C)noc3C)c3cncn3c2)cc1 returned hNpr1 antagonist -3.0%[70.6 µM], Luciferase inh inactive, HEK293 tox inconclusive and NIH3T3 tox inconclusive.
Screening Cc1cc(F)ccc1OC1CN(Cc2ccc(C(F)(F)F)cc2)C1 returned hNpr1 antagonist -20.6%[70.6 µM], Luciferase inh inactive, HEK293 tox 100µM* and NIH3T3 tox inconclusive.
Screening Cc1noc(C)c1-c1cc2cc(CO)oc2c(-c2ccc(F)c(Cl)c2)n1 returned hNpr1 antagonist -22.9%[70.6 µM], Luciferase inh inactive, HEK293 tox 50.1µM* and NIH3T3 tox 22.4µM*.
`Cc1cc(C)c(CNC(=O)c2nc(-c3cccc(N4CCOCC4)c3)cc3[nH]ccc23)c(=O)[nH]1` gave hNpr1 antagonist -0.4%, Luciferase inh inactive, HEK293 tox inconclusive and NIH3T3 tox inconclusive.
O=C(NC[C@H]1O[C@H](Cc2cc(-c3ccc(F)cc3)on2)CC[C@@H]1O)NC1CCCCC1 was read as hNpr1 antagonist 10µM*, Luciferase inh 70.8µM*, HEK293 tox inconclusive and NIH3T3 tox 89.1µM*.
`COCCN(C)C(=O)C1(C)CN(Cc2ccccc2)Cc2ccc(NCC(C)C)nc21` (centres undefined) gave hNpr1 antagonist 0.6%[70.6 µM], Luciferase inh inactive, HEK293 tox 79.4µM* and NIH3T3 tox inconclusive.
`COc1ccccc1CNC(=O)c1ccc2c(c1)C(O)CCCCCN2C` (centres undefined) gave hNpr1 antagonist -14.2%, Luciferase inh inactive, HEK293 tox inconclusive and NIH3T3 tox inconclusive.
COc1ccccc1-c1ccc(C(=O)N2CCC(C(=O)NCCCc3ccccc3)CC2)cc1 was read as HEK293 tox 79.4µM* and NIH3T3 tox inconclusive.
Screening Cn1cc(-c2ccc3c(n2)CN(Cc2ccccc2)C(=O)CO3)cn1 returned hNpr1 antagonist -3.7%[70.6 µM], Luciferase inh inactive, HEK293 tox inconclusive and NIH3T3 tox 39.8µM*.
Cc1ccc(C(=O)N2CCn3c(nn(-c4ccc(F)cc4)c3=O)C2)cc1 was read as hNpr1 antagonist 3.7%, Luciferase inh inactive, HEK293 tox -20.2% and NIH3T3 tox -27.4%.
COCCN1Cc2nc(Nc3ccccc3F)ccc2OCC1=O was read as hNpr1 antagonist 1.6%[70.6 µM], Luciferase inh inactive, HEK293 tox inconclusive and NIH3T3 tox -16.3%[138 µM].
COc1ccccc1CNC(=O)C[C@@H]1CCNC[C@@H]1Cc1cc(CSc2ccccc2)on1 was read as hNpr1 antagonist -9.0%, Luciferase inh inactive, HEK293 tox inconclusive and NIH3T3 tox 79.4µM*.
`COc1ccccc1-c1ccc(C(=O)N2CCC(C(=O)NC3CCCC3)CC2)cc1` gave HEK293 tox 28.2µM* and NIH3T3 tox inconclusive.
`CCCNC(=O)c1cccc2c1CCN2S(=O)(=O)c1ccccc1F` gave hNpr1 antagonist -24.9%, Luciferase inh inactive, HEK293 tox inconclusive and NIH3T3 tox -18.6%.
`COCCN1CCCC(c2[nH]ccc2C(=O)N2CCN(c3ccccc3)CC2)C1` (centres undefined) gave hNpr1 antagonist 1.4%, Luciferase inh inactive, HEK293 tox -10.5% and NIH3T3 tox -18.7%.
`COc1ccc(CNc2cc(Cl)nc3ccnn23)cc1` gave hNpr1 antagonist -24.4%[70.6 µM], Luciferase inh inactive, HEK293 tox 70.8µM* and NIH3T3 tox inconclusive.
Screening O=C(C1CCCN([S+](=O)([O-])c2cccc(C(F)(F)F)c2)C1)N1CCC(c2nc3ccncc3[nH]2)C1 (centres undefined) returned HEK293 tox -19.5% and NIH3T3 tox -30.5%.
Screening OCC1CN(c2ncccn2)CC12CCN(Cc1cc(Cl)ccc1F)CC2 (centres undefined) returned hNpr1 antagonist 2.6%, Luciferase inh inactive, HEK293 tox inconclusive and NIH3T3 tox -4.3%.
For COCCN1CCCN(C(=O)c2ccoc2)c2ccccc21 the results were hNpr1 antagonist -4.7%, Luciferase inh inactive, HEK293 tox inconclusive and NIH3T3 tox -10.0%.

Screening data as filed in PubChem BioAssay.
